Experimental data taken from the supplement of paper PMC10849652.
The full data set covers some 7,900 targets. This sample favours those with a hit. About 0.6% of all pairs of compound and target were hits.

compound: Cc1ccc(C(=O)N(CCCN)[C@@H](c2nc3cc(Cl)ccc3c(=O)n2Cc2ccccc2)C(C)C)cc1 [ispinesib]; experiment: log2 fold change, soluble protein after heating vs DMSO (PISA); higher = thermal stabilisation; K562 cells, 10 uM, 30 min; active = over 0.2 and 3.5 SD of the protein, either way, in both replicates (recomputed)
In short: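 Soluble protein was quantified by TMTpro 16plex LC-MS/MS after channel sums were equalised. It was obtained as the supernatant after 21,000xg for 90 min from pooled aliquots of K562 cells (2×10^6 cells/mL, 10 μM compound, 30 min) heated for 3 min across 48°C-58°C and extracted in PBS with 0.5% NP-40 at 4°C. Thermal stability values are relative to control samples and come from duplicates. They are given as log2 fold changes.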

UniProt Q01081, sequence (Q01081 whole entry, looked up): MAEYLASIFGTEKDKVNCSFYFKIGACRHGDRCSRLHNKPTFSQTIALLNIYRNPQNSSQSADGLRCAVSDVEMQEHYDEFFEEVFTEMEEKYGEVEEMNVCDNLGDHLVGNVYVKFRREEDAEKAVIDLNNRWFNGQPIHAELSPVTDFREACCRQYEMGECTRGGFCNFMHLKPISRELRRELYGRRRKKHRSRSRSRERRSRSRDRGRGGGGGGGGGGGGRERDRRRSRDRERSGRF
UniProt Q92973, sequence (Q92973 whole entry, looked up): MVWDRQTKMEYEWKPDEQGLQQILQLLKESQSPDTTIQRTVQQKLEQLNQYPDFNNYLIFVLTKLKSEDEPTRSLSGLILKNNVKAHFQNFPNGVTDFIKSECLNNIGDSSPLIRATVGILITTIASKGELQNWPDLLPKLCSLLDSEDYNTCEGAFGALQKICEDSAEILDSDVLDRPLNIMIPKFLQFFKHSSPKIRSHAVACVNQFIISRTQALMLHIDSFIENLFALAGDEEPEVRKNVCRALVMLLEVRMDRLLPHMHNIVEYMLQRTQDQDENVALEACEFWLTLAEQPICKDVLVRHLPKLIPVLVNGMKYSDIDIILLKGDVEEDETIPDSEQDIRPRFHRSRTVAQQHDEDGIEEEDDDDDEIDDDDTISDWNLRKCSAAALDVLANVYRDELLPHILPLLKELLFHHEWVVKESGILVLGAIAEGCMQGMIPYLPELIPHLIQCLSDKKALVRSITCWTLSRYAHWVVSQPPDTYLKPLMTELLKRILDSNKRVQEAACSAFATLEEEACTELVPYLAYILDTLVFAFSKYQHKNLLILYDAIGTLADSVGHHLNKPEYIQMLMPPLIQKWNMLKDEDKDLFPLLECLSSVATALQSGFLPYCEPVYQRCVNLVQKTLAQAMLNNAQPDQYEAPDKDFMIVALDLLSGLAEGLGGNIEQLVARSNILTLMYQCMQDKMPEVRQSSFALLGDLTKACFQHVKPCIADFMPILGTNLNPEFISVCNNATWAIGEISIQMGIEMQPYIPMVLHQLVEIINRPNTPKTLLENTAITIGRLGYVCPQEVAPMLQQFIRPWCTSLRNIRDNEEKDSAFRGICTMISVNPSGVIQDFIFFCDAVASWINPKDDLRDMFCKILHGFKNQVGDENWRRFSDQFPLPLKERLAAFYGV
UniProt Q9UHP3, sequence (Q9UHP3 whole entry, looked up): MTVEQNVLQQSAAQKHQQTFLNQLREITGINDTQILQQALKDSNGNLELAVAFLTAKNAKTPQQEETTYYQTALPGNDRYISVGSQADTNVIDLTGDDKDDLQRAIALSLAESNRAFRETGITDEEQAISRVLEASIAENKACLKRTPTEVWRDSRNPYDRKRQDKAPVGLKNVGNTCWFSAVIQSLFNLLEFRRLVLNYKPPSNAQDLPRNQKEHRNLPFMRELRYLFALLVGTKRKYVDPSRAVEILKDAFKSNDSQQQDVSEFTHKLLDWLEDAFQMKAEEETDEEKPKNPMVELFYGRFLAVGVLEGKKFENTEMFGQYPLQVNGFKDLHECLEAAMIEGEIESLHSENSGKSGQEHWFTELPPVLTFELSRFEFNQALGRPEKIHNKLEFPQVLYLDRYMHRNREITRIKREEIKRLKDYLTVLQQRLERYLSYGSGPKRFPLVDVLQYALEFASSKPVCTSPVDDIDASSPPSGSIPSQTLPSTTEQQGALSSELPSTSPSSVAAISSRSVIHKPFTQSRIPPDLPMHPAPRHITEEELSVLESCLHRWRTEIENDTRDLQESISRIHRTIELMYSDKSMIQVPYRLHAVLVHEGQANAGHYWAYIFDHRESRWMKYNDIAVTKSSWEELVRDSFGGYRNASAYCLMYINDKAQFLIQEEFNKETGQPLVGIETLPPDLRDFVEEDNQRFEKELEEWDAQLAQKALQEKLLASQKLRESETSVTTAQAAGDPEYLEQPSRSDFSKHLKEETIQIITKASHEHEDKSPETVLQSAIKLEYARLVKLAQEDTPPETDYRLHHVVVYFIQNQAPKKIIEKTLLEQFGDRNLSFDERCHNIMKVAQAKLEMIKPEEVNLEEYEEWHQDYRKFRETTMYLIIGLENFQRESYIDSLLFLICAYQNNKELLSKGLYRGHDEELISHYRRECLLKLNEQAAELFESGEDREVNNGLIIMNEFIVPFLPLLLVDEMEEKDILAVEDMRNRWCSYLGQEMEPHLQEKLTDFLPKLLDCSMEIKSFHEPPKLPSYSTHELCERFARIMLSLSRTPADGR
UniProt Q13263, sequence (Q13263 whole entry, looked up): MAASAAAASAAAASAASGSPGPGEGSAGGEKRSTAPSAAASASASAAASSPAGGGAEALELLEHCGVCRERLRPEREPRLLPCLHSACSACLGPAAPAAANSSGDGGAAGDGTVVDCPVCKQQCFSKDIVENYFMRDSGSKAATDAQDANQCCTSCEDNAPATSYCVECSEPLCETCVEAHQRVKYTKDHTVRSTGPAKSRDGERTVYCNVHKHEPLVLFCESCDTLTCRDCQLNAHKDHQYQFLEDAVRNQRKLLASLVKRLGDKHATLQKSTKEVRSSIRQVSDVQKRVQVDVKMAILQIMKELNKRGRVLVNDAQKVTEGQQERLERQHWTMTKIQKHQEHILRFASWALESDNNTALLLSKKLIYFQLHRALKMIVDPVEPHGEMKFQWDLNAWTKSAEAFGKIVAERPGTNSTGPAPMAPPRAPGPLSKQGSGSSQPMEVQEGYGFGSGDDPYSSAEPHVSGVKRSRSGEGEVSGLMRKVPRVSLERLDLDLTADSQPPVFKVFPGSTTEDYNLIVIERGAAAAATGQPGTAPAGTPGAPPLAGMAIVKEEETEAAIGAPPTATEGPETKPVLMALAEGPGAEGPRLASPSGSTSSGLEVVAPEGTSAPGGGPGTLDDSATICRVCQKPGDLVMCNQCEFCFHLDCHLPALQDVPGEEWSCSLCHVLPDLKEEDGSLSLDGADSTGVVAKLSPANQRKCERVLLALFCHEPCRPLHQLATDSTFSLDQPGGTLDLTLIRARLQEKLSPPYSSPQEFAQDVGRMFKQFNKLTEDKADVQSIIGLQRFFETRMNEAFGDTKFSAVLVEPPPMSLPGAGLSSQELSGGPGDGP
UniProt P13010, sequence (P13010 whole entry, looked up): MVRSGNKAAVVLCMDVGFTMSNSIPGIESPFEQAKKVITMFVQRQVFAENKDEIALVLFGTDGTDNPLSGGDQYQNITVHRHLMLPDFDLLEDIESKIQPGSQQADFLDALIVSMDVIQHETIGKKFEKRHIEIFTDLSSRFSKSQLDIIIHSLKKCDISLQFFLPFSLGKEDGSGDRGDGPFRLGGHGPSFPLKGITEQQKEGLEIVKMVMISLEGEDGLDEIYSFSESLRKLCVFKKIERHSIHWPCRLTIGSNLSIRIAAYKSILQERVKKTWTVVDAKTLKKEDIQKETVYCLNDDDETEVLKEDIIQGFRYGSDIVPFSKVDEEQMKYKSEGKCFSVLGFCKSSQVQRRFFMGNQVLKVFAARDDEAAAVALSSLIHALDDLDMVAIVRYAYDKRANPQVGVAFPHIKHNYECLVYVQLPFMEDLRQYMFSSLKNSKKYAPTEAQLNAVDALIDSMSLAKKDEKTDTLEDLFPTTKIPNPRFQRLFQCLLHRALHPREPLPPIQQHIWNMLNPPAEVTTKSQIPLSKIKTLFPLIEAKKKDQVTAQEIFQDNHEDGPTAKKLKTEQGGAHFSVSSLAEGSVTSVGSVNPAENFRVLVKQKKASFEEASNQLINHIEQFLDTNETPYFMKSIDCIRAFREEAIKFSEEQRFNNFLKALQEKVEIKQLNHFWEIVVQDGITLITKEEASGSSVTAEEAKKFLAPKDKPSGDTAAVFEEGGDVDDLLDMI
UniProt Q8N1B4, sequence (Q8N1B4 whole entry, looked up): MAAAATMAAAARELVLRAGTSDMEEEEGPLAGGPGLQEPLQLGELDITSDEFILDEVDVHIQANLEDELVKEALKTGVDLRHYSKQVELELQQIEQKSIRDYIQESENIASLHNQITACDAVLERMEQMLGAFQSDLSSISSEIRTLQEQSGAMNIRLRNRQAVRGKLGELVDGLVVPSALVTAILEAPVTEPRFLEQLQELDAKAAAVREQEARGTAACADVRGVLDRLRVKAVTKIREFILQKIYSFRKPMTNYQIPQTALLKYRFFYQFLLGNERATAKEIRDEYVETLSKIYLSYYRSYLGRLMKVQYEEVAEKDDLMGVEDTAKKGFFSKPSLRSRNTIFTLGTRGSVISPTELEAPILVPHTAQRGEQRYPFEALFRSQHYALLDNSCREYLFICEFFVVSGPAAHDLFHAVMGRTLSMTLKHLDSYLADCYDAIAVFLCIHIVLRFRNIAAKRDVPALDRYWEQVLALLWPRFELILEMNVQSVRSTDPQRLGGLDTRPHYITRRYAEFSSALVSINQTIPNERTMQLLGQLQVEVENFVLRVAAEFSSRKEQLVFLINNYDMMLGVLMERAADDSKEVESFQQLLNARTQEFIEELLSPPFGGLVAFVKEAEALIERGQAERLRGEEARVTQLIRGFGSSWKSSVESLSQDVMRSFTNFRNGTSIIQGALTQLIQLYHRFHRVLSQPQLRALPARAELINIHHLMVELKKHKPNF
UniProt Q9NZ09, sequence (Q9NZ09 whole entry, looked up): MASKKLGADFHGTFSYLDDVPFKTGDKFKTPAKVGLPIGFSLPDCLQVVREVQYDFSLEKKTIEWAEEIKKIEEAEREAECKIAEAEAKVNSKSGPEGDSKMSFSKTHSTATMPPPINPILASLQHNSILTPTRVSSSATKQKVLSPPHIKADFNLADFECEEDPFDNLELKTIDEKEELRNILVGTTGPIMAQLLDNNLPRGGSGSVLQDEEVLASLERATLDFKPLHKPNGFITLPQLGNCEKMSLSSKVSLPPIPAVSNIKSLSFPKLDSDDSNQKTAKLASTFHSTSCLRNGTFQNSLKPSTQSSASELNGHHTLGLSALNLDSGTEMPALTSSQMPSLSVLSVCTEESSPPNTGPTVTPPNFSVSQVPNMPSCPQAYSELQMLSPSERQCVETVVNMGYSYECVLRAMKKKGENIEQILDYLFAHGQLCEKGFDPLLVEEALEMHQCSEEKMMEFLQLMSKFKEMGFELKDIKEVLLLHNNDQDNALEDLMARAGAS

Target	log2 fold change
U2AF1 isoform 2 (UniProt Q01081)	0 (inactive)
XRCC5 (UniProt P13010)	-0.16 (inactive)
TNPO1 (UniProt Q92973)	-0.113 (inactive)
VPS52 (UniProt Q8N1B4)	-0.068 (inactive)
TMEM263 (UniProt Q8WUH6)	-0.936 (active)
USP25 isoform 3 (UniProt Q9UHP3)	-0.025 (inactive)
VPS50 (UniProt Q96JG6)	-0.023 (inactive)
UBAP1 isoform 4 (UniProt Q9NZ09)	-0.046 (inactive)
TNPO2 (UniProt O14787)	-0.14 (inactive)
VPS18 (UniProt Q9P253)	-0.203 (inactive)
TRIM28 (UniProt Q13263)	-0.007 (inactive)
